The test system of the assay is OVCAR-3-derived ovarian cancer stem-like cells (spheroids). Put plainly: cell growth relative to untreated control; higher = more growth (less inhibition). The conditions noted are these: 2.29 µM; 96 h. The method, boiled down:
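Viability of stem-like cells from OVCAR-3 spheroids was assessed with TOX8 resazurin fluorescence at ex 560/em 590 nm. The cells had been trypsin-dissociated, seeded at 50,000 cells/mL in stem cell medium in ultra-low attachment 96-well plates and preincubated 24 h, then treated with compounds at 2.29 uM for 96 h at 37°C, 5% CO2, in 4 replicate wells, with fluorescence read after 4 h. Results were converted to percent growth against untreated wells after blank subtraction and Grubbs outlier removal.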

This note sets out measurements from the supplement of paper PMC3484114.

± gives the standard deviation.

On to `C=C1C(=O)OCC2C(C(=O)O)=CC3C(C)C(C)=CC123` (stereo unspecified), for which the cell growth came to 76.4 ± 10%.
Consider `COc1ccc(OC)c2nc3c(C(=O)NCCN(C)C)cccc3nc12`, for which the cell growth came out at 119 ± 27%.
Regarding `COc1cc2c(c(O)c1OC)-c1c(cc(OC)c(OC)c1OC)C[C@@H](C)[C@@H](C)C2`, the cell growth was determined as 82 ± 20%.
In the case of `COc1cccc(/C=N\NC(=O)C(C)SC(C)C(=O)N/N=C/c2cccc(OC)c2)c1` (stereo unspecified), the cell growth turned out to be 100 ± 33%.
Next, `O=Cc1cc([N+](=O)[O-])no1`: 115 ± 26%; `Cc1cccc(C)c1NC(=O)C(=O)C(c1ccccc1Cl)S(=O)(=O)Cc1ccccc1Cl` (stereo unspecified): 85.2 ± 16%; `CN(C)[C@@H]1C(=O)C(C(N)=O)=C(O)[C@@]2(O)C(=O)C3=C(O)c4c(O)cccc4C[C@H]3C[C@@H]12`: 57.8 ± 20%.
Next, `CCOC(C)C(C=NNC(N)=S)=NNC(N)=S` (stereo unspecified): 23 ± 5.7%.
For `Cc1ccc(NC(=O)/C=C/c2ccccc2)c(C)c1` the value was 77.2 ± 16%; for `Nc1ccc(OCCCc2c(-c3ccccc3)nc(N)[nH]c2=O)cc1`, 82.7 ± 20%; for `CCCCCC(/C=C/[C@@H]1CC(=O)C[C@H]1O[Si](C)(C)C(C)(C)C)OCOCCOC` (stereo partly specified), 110 ± 24%.
In turn, `N#CCCN(CCC#N)c1ccc(/C=C2/N=C(c3cc([N+](=O)[O-])ccc3Cl)OC2=O)cc1` registered a cell growth of 114 ± 40%.
For `CC(C)CCCCCCCCCCCCC(=O)NCC(=O)NC1C(C)OC(Nc2ncnc3nc[nH]c23)C(O)C1O` (stereo unspecified) the value was 17.4 ± 6.2%.
For `COC(=O)c1c[nH]c2c1-c1cc(C(=O)OCc3ccccc3)n(S(=O)(=O)c3ccc(C)cc3)c1C(=O)C2=O` the value was 20.9 ± 3.5%; for `Cc1ccc(NC(=O)c2cccc([N+](=O)[O-])c2O)c([N+](=O)[O-])c1`, 86.3 ± 17%.
The compound `Oc1ccc(-c2nc3ccccc3s2)cc1` returned a cell growth of 94.8 ± 14%.
`N[C@@H](CSC(c1ccccc1)(c1ccccc1)c1ccccc1)C(=O)O` yielded a cell growth of 34.8 ± 6.7%.
On to `COC1CC(C)C(OC)c2cc(O)cc(c2O)NC(=O)/C(C)=C/C=C\C(C)C(OC(N)=O)/C(C)=C/C(C)C1OC` (stereo unspecified), for which the cell growth came out at 29 ± 4.8%.
Next, `C=C1CC(Cn2cc(Br)c(=O)[nH]c2=O)(c2ccc(-c3ccccc3)cc2)OC1=O` (stereo unspecified): 57.1 ± 20%; `N#Cc1ccccc1NC(=O)C(=O)C(C(=O)c1ccccc1F)C1OC(=O)c2ccccc21` (stereo unspecified): 98.8 ± 24%; `CC[C@@]1(O)C[C@H](O[C@H]2C[C@H](N(C)C)[C@H](O[C@H]3C[C@H](O)[C@H](O[C@H]4C[C@H](O)[C@H](O)[C@H](C)O4)[C@H](C)O3)[C@H](C)O2)c2c(cc3c(c2O)C(=O)c2c(O)ccc(O)c2C3=O)[C@H]1C(=O)OC`: 78.9 ± 26%.
For `CC1(C)NC(=O)N(CCCCCCN2C(=O)NC(C)(C)C2=O)C1=O` the value was 85.8 ± 22%; for `CN(C)c1ccc(/C=C2/C=Cc3ccccc32)cc1`, 101 ± 8.1%; for `C/C(NNC(=O)c1ccccc1O)=C1\C=Nc2ccccc2S1`, 16 ± 5.3%.
Turning to `CC(=O)c1ccc(Oc2ccc(/C(C)=N/N=C(N)N)cc2)cc1`, the cell growth was determined as 32.4 ± 7.5%.
Take `Cc1cc(O)c(/C=N/C(N)=S)c(=O)o1`: the cell growth came out at 92.5 ± 14%.
Take `CCOC(=O)Nc1nc2ccc(Cn3cccc3)cc2[nH]1`: the cell growth turned out to be 127 ± 20%.
As to `N#CC(=C1C=CC(=NO)C=C1)c1ccc(Cl)cc1`, the cell growth turned out to be 91.1 ± 17%.
In turn, `Cc1cc2nc(C=C(C(F)(F)F)C(F)(F)F)oc2cc1C` had a cell growth of 130 ± 36%.
For `CC1(C)N=C(N)N=C(N)N1c1ccc(OCCCOc2ccccc2)c(Cl)c1` the value was 43.6 ± 13%; for `Nc1nc2c(ncn2[C@@H]2O[C@H](CO)[C@@H](O)[C@H]2O)c(=O)[nH]1`, 107 ± 11%; for `O=S(=O)(O)c1cc(N=Nc2cc(S(=O)(=O)O)c3cccnc3c2O)ccc1/C=C/c1ccc(N=Nc2cc(S(=O)(=O)O)c3cccnc3c2O)cc1S(=O)(=O)O`, 93.7 ± 14%.
For `Oc1ccc(/C=N/NC(=S)Nc2cccnc2)nc1`, the cell growth came to 145 ± 23%.
For `CC(=O)c1sc2c(c1OC(=O)c1ccc(Cl)cc1Cl)c(=O)n(-c1ccccc1)c(=S)n2-c1ccccc1` the value was 94.1 ± 24%.
For `COc1ccccc1Cc1nc(-c2ccccc2)nn(C2OC(COC(C)=O)C(OC(C)=O)C(OC(C)=O)C2OC(C)=O)c1=S` (stereo unspecified), the cell growth worked out at 97.5 ± 16%.
In turn, `CCOC(=O)C(C)NC(=O)N(C)C12CC3CC(CC(C3)C1)C2` (stereo unspecified) displayed a cell growth of 8 ± 3.5%.
The compound `Nc1ccn([C@@H]2C=C(CO)[C@@H](O)[C@H]2O)c(=O)n1` displayed a cell growth of 44.8 ± 5.1%.
`CC(=O)NCCCCCCNC(C)=O` came in with a cell growth of 119 ± 7.8%.
`CN(C)[C@H]1CCC2[C@@H]3CCC4C[C@@H](NC(=O)NC(Cc5ccccc5)c5nccs5)CC[C@]4(C)C3CC[C@@]21C` (stereo partly specified): the cell growth amounted to 76.9 ± 20%.
For `COC(=O)c1[nH]c(=S)[nH]c(=O)c1-c1ccc(Cl)cc1`, the cell growth was 37.8 ± 14%.
For `CC(C)c1cccc(O)c(=O)c1` the value was 91.8 ± 19%; for `CCN(CC)Cc1cc(N=Nc2c(O)ccc3c(N=Nc4ccc(O)c(CN(CC)CC)c4)c(O)ccc23)ccc1O`, 70.5 ± 21%.
For `O=C([O-])c1cc(I)cc(I)c1O.O=C([O-])c1cc(I)cc(I)c1O.[Mn+2]` the value was 77.4 ± 10%.
Next, `O=c1[nH]c(=O)n(C2CCCO2)cc1F` (stereo unspecified): 24.9 ± 6.8%; `COc1cc(CC(=O)c2cc3c(cc2-c2ccccc2)OCO3)cc(OC)c1OC`: 83.1 ± 25%.
Compound `COc1ccc2c(O)c3[n+](cc2c1OC)CCc1cc2c(cc1-3)OCO2` had a cell growth of 103 ± 14%.
